For 12 molecules, outcome and AC50 results are on record in PubChem BioAssay (EPA / NIEHS).

SMILES strings stand for the structures. Active and inactive are the calls of the source. How the source made its calls, unless noted: active means hit-call score of the fitted dose curve at least 0.9, where 1 is the maximum; inactive means score below 0.9.

Test system in one assay: not listed separately
The experiment in a line: CCTE_Deisenroth_H295R-HTRF_384WELL_CTOX: Cytotoxicity Assessment in CCTE's H295R-HTRF Assay, Deisenroth Lab (AID 2284380; active means hit-call score of the fitted dose curve at least 0.9, where 1 is the maximum). In a few lines: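 H295R adrenocortical carcinoma cells plated 24 h, then exposed 48 h to nine-point series 0.001–100 uM final, triplicate, n=5. ATP measured by CellTiter-Glo 2.0 luminescence on same plates after medium collection; loss versus DMSO.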
(TR-FRET usually uses a lanthanide donor and a delayed reading to cut background.)
With `CCSC(=O)N1CCCCCC1`, the outcome was inactive. Still for that read-out and setting: to `CCCCC(C#N)(Cn1cncn1)c1ccc(Cl)cc1` (configuration not stated) belongs “inactive”. As to `CC(C)(C)C(=O)C(Oc1ccc(Cl)cc1)n1cncn1` (configuration not stated), the molecule was classed as inactive.

In a further assay the test system is TTR (gene 7276). The experiment in a line: CCTE_GLTED_hTTR_0.125uM: CCTE's human Transthyretin (hTTR) Inhibition Assay, with 0.125uM TTR, Great Lakes Toxicology and Ecology Division (GLTED) Lab (AID 2284431).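 Further: hits lower the fluorescence signal relative to DMSO baseline.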 In a few lines:
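Cell-free displacement of the fluorescent probe ANSA from human TTR (0.125uM) after 2 h incubation with test chemical. Fluorescence read at 380 nm excitation/475 nm emission; loss of signal fitted relative to DMSO baseline.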
For `CO/N=C(/C1=NOCCO1)c1ccccc1Oc1ncnc(Oc2ccccc2Cl)c1F`, the AC50 (in general, the midpoint of the concentration-response curve, whichever way the signal moves) was 5.22 µM (active). The same measure, in the same setting: to `CCOc1nc(C(Cl)(Cl)Cl)ns1` belongs 5.26 µM (active).

With `CC(C)NC(=O)N1CC(=O)N(c2cc(Cl)cc(Cl)c2)C1=O`, the AC50 was 2.51 µM (active). Still for that read-out and setting: under `O=C1C2CC=CCC2C(=O)N1SC(Cl)(Cl)Cl` (configuration not stated) stands 21.1 µM (active); under `N#Cc1c[nH]cc1-c1cccc2c1OC(F)(F)O2`, 0.5 µM (active). On the same count and under the same terms, to `CCOP(=O)(OCC)Oc1nc(Cl)c(Cl)cc1Cl` belongs 0.395 µM (active); to `COP(=S)(OC)Oc1ccc([N+](=O)[O-])c(C)c1`, 8.85 µM (active). On the same count and under the same terms, to `COc1cc(Cl)c(OC)cc1Cl` belongs 4.26 µM (active); to `Cn1c(-c2ccccc2)cc(-c2ccccc2)[n+]1C`, 27.8 µM (active).
